The AC50 is the concentration at which the activity in the assay is half-maximal.

The results in this text go back to PubChem BioAssay (EPA / NIEHS).

Read-out in assay [1]: Collagen I, COL1A1 (gene 1277)
The experiment in a line: BSK_MyoF_CollagenI: BioMAP Diversity Plus: MyoF Assay for Collagen I Biomarker Activity (AID 2284238). The settings on record: primary human lung fibroblasts. In outline: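 Primary human lung fibroblasts (MyoF system) treated 24 h; Collagen I quantified by ELISA and fitted in positive direction against DMSO. Parallel SRB total-protein staining assessed overt cytotoxicity.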

Read-out in assay [2]: Collagen III, COL3A1 (gene 1281)
The experiment in a line: BSK_MyoF_CollagenIII: BioMAP Diversity Plus: MyoF Assay for Collagen III Biomarker Activity (AID 2284239). To be noted: primary human lung fibroblasts. The method in brief:
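Primary human lung fibroblasts (BioMAP MyoF system) exposed 24 h. Collagen III measured by ELISA; positive-direction fit relative to DMSO.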

Read-out in assay [3]: Interleukin 17F (IL17F), IL17F (gene 112744)
The assay can be described thus: BSK_BT_xIL17F: BioMAP Diversity Plus: BT Assay for Interleukin 17F (IL17F) Biomarker Activity (AID 2284243). The settings on record: primary human B cells with PBMC. The method in brief: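 Human PBMC co-cultured with B cells, compound exposure 24 h; secreted IL-17F quantified by Luminex xMAP, referenced to DMSO control. PBMC viability measured in parallel by Alamar Blue reduction.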

Read-out in assay [4]: Actin alpha 1 (ACTA1), ACTA1 (gene 58)
The experiment in a line: BSK_MyoF_ACTA1: BioMAP Diversity Plus: MyoF Assay for Actin alpha 1 (ACTA1) Biomarker Activity (AID 2284244). To be noted: primary human lung fibroblasts. The method in brief: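 Lung fibroblasts, human primary, 24 h compound exposure → a-SMA ELISA. Positive-direction fit vs DMSO control.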

Read-out in assay [5]: Interleukin 2 (IL2), IL2 (gene 3558)
The experiment in a line: BSK_BT_xIL2: BioMAP Diversity Plus: BT Assay for Interleukin 2 (IL2) Biomarker Activity (AID 2284245). The settings on record: primary human B cells with PBMC. In outline: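 B cell + PBMC co-culture (human primary), compound added, 24 h incubation; secreted IL-2 measured multiplexed on Luminex xMAP; gain-of-signal fit vs DMSO.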

Read-out in assay [6]: Basic fibroblast growth factor (bFGF), FGF2 (gene 2247)
The experiment in a line: BSK_MyoF_bFGF: BioMAP Diversity Plus: MyoF Assay for Basic fibroblast growth factor (bFGF) Biomarker Activity (AID 2284246). To be noted: primary human lung fibroblasts. The method in brief:
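ELISA-measured bFGF level serves as the read-out, taken 24 h after chemical dosing of human lung fibroblasts. Values represent signal gain over the DMSO negative control.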

Read-out in assay [7]: Monokine induced gamma interferon (MIG), CXCL9 (gene 4283)
The experiment in a line: BSK_KF3CT_MIG: BioMAP Diversity Plus: KF3CT Assay for Monokine induced gamma interferon (MIG) Biomarker Activity (AID 2284248). The settings on record: primary human keratinocytes with fibroblasts. The method in brief: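 Human keratinocyte–foreskin fibroblast co-culture; MIG measured by ELISA 24 h after chemical dosing, fitted upward versus DMSO. Cytotoxicity was assessed in parallel cultures by SRB total-protein staining read at 560 nm.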

Read-out in assay [8]: Vascular cell adhesion molecule 1 (VCAM1), VCAM1 (gene 7412)
The experiment in a line: BSK_BF4T_VCAM1: BioMAP Diversity Plus: BF4T Assay for Vascular cell adhesion molecule 1 (VCAM1) Biomarker Activity (AID 2284249). The settings on record: primary human bronchial epithelial cells with fibroblasts. The method in brief:
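Human bronchial epithelial cell and dermal fibroblast co-culture exposed 24 h. VCAM-1 measured by ELISA; parallel SRB total-protein staining for cytotoxicity. Fitted in positive direction relative to DMSO.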

Read-out in assay [9]: Collagen I, COL1A1 (gene 1277)
The assay can be described thus: BSK_hDFCGF_CollagenI: BioMAP Diversity Plus: hDFCGF Assay for Collagen I Biomarker Activity (AID 2284250). To be noted: primary human foreskin fibroblasts. The method in brief: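 Human skin primary fibroblasts dosed with test chemical, harvested at 24 h, Collagen I quantified by ELISA; parallel SRB staining (0.1% SRB after 10% TCA fixation, 560 nm) tracked cytotoxicity.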

Read-out in assay [10]: Plasminogen activator inhibitor-1 (PAI1), SERPINE1 (gene 5054)
The assay can be described thus: BSK_KF3CT_PAI1: BioMAP Diversity Plus: KF3CT Assay for Plasminogen activator inhibitor-1 (PAI1) Biomarker Activity (AID 2284252). To be noted: primary human keratinocytes with fibroblasts. The method in brief: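 ELISA read-out of PAI-1 taken 24 h after chemical treatment of a human skin primary co-culture of keratinocytes and foreskin fibroblasts. Increases over DMSO-treated wells defined activity.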

Read-out in assay [11]: Monocyte Chemoattractant Protein-1 (MCP1), CCL2 (gene 6347)
The experiment in a line: BSK_IMphg_MCP1: BioMAP Diversity Plus: IMphg Assay for Monocyte Chemoattractant Protein-1 (MCP1) Biomarker Activity (AID 2284253). To be noted: primary human endothelial cells with macrophages. The method in brief: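 Human venular endothelial cells co-cultured with macrophages; MCP-1 measured by ELISA 24 hours post-dose and fitted against DMSO. Cytotoxicity monitored by SRB total-protein staining in parallel cultures.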

The nature of assay [12]: UKN4_HCS_LUHMES_cell_viability: Viability Assessment in the University of Konstanz (UKN) Leist Lab Neurite Outgrowth Assay in human LUHMES cells (UKN4) (AID 2284232). The method in brief:
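Fluorescence intensity from high-content imaging of Hoechst H-33342/calcein-AM-stained cells served as the viability read-out. Human LUHMES precursors were differentiated 2 days, replated and treated 24 h; curves were fitted bidirectionally against DMSO.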

Assay [13] is described as follows: UKN2_HCS_IMR90_cell_viability: Viability Assessment in the University of Konstanz (UKN) Leist Lab Neural Crest Cell Migration Assay in human induced IMR90 Pluripotent Stem Cells (UKN2) (AID 2284233).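 Note: viability of neural crest cells differentiated from IMR90 iPSC measured by calcein-AM fluorescence imaging; cells exposed to compound for 24 h after a 24 h migration phase.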 The method in brief: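 iPSC-derived (IMR90) neural crest cells seeded around silicone stoppers on PLO/laminin/fibronectin; after 24 h migration in N2-S with EGF/FGF, chemical added for 24 h. Calcein-AM/Hoechst stained 30 min, high-content imaged; bidirectional fit versus DMSO.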

The nature of assay [14]: CCTE_Mundy_HCI_Cortical_NOG_NeuronCount: CCTE's Neurite Outgrowth Assay in rat cortical cells for Neuron Count, Mundy Lab (AID 2284236; active = hit-call score of the fitted dose curve at least 0.9, where 1 is the maximum;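 note: neurons counted by imaging betaIII-tubulin and Hoechst stained cortical cells; cells exposed to compound for about 48 hours before fixation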). In outline: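 Read-out: neuron number by high-content imaging of betaIII-tubulin (Alexa Fluor-488) and Hoechst-labelled rat primary cortical cells.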
A short description of assay [15]: CCTE_Mundy_HCI_Cortical_NOG_BPCount: CCTE's Neurite Outgrowth Assay in rat cortical cells for Branch Point Count, Mundy Lab (AID 2284237). The method in brief:
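Measured 50.33 h after dosing, this morphology endpoint uses rat primary cortical cultures labelled for betaIII-tubulin. Branch points are quantified by high-content imaging, with DMSO as negative control and baseline.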

Assay [16] can be described thus: CCTE_Mundy_HCI_hNP1_Casp3_7: CCTE's Caspase-Glo 3/7 Assay in human neuroprogenitor cells for Apoptosis, Mundy Lab (AID 2284240). In outline: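 Neuroepithelial-lineage stem cells from WA09 embryonic cells were treated with chemicals after 40–44 h of culture. Twenty-four hours later, caspase-3/7 activation was detected luminescently after a 30 min room-temperature reagent step, with DMSO as baseline.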

The nature of assay [17]: CCTE_Mundy_HCI_hNP1_CellTiter: CCTE's Cell Titer-Glo 2 Assay in human neuroprogenitor cells for Viability, Mundy Lab (AID 2284241; active = hit-call score of the fitted dose curve at least 0.9, where 1 is the maximum). The method in brief:
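Measures ATP content in human neural progenitors derived from WA09 embryonic cells. Read-out at 26.5 hours after dosing, with DMSO serving as the negative control and baseline.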
(In general: ATP-based viability assays read luminescence as a measure of living cells.)

Assay [18] in a line: TAMU_HCS_1.5hr_SingleDonor1434_Cytotoxicity: Cytotoxicity Assessment using High-content Screening (HCS) Fluorescent Imaging for the Texas A&M University (TAMU) 1.5-hr Human Induced Pluripotent Stem Cell (iPSC)-derived Cardiotoxicity Assay (AID 2284234; active = hit-call score of the fitted dose curve at least 0.9, where 1 is the maximum). The method in brief: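 Human iPSC-derived cardiomyocytes dosed at 0.2, 1, 10, 100 uM final (0.5% DMSO) for 90 min at 37 C. Hoechst 33342-stained nuclei counted by 10x high-content imaging; POD is EC10, a 10% drop in total cell count versus DMSO.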

Assay [19] is described as follows: TAMU_PeakParms_SingleDonor1434_QT: Texas A&M University (TAMU) 1.5-hr Human Induced Pluripotent Stem Cell (iPSC)-derived Cardiomyocytes Calcium (Ca+2) Flux Assay for Cardiotoxicity: QT (decay-rise ratio) (AID 2284235; active = hit-call score of the fitted dose curve at least 0.9, where 1 is the maximum). The method in brief:
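iPSC-derived cardiomyocytes (single donor 1434) dosed at 0.2, 1, 10, 100 uM final in 0.5% DMSO, 90 min at 37C. Ca2+ flux fluorescence decay/rise ratio; EC05 (5% increase versus DMSO) as POD, excluding beat-arrest and severe-notch data.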

Molecules are shown by their SMILES. “And” between values parts separate entries of the source, which are not always exact repeats. Equal entries are not always repeated. Results filed as inconclusive are left out. The source made the active and inactive calls. Rule for the calls, unless noted: active = hit-call score of the fitted dose curve at least 0.9, where 1 is the maximum; inactive = score below 0.9.

Regarding `FC(F)C(F)(F)COCC1CO1` (centres undefined), the outcome in assay [1], in [2], in assay [3], in [4], in assay [5] and in [6] was inactive. In addition, the result in assay [7], in [8], in [9], in [10] and in assay [11] was inactive.
With `NCC(F)(F)C(F)(F)C(F)(F)C(F)(F)F`, the outcome in assay [1], in [2], in assay [3], in [4], in assay [5] and in assay [6] was inactive. Besides, the result in assay [7], in [8], in [9], in assay [10] and in assay [11] was inactive.
`NC(=O)N1c2ccccc2C=Cc2ccccc21`: the compound was called inactive in assay [12], in assay [13], in assay [14], in assay [15], in assay [16] and in [17].
Take `Cc1cccc(O)c1C`: the result in assay [1], in [2], in [3], in assay [4], in [5] and in assay [6] was inactive.
With `OC[C@H]1O[C@@](CO)(O[C@H]2O[C@H](CO)[C@@H](O)[C@H](O)[C@H]2O)[C@@H](O)[C@@H]1O`, the compound was called inactive in assay [18].
Turning to `CCN(CC)C(=S)SSC(=S)N(CC)CC`, the AC50 in [18] is 50 µM (active).
For `FC(F)=C(F)C(F)(F)C(F)(F)C(F)(F)C(F)(F)C(F)(F)C(F)(F)F`, the outcome in assay [1], in assay [2], in assay [16], in assay [17], in assay [3] and in assay [4] was inactive. The outcome in [5], in [6], in [7], in assay [8], in assay [9] and in [10] was inactive. In assay [11], the outcome was inactive.
With `O=S(=O)(O)CCC(F)(F)C(F)(F)C(F)(F)C(F)(F)C(F)(F)C(F)(F)F`, the result in assay [1], in assay [2], in assay [3], in assay [4], in [5] and in assay [6] was inactive. For the same compound, the outcome in [7], in assay [8], in assay [9], in assay [10] and in assay [11] was inactive.
Regarding `FC(F)(F)COC(OCC(F)(F)F)OCC(F)(F)F`, the result in [1], in assay [2], in assay [3], in assay [4], in assay [5] and in assay [6] was inactive. Further, the result in assay [7], in assay [8], in assay [9], in assay [10] and in assay [11] was inactive.
`c1ccc2c(c1)-c1cccc3c1c-2cc1ccccc13`: the result in assay [18] and in assay [19] was inactive.
Take `FC(F)(F)C(F)(F)C(F)(F)C(F)(F)C(F)(F)C(F)(F)I`: the half-maximal activity concentration (AC50) in assay [1] was 33.1 µM (active) and 39.4 µM (active); in assay [2] it was 30 µM (active); in assay [4], 17.8 µM (active) and 30 µM (active). In addition, the outcome in assay [16], in assay [17], in assay [3], in [5], in assay [6] and in [7] was inactive. Besides, the result in assay [8], in assay [9], in assay [10] and in assay [11] was inactive.
Regarding `O=C(Cl)C(F)(F)C(F)(F)C(F)(F)C(=O)Cl`, the outcome in assay [1], in assay [2], in assay [16], in [17], in [3] and in assay [4] was inactive. Besides, the outcome in assay [5], in [6], in [7], in [8], in assay [9] and in [10] was inactive. The outcome in assay [11] was inactive.
